The source of these data is PubChem BioAssay (NCATS).

The structures appear in SMILES notation. Results filed as inconclusive are left out.

The assay can be described thus: qHTS for identification of novel therapeutic agents for treatment of microphthalmiaassociated transcription factor (MiT) renal cell carcinoma (RCC) (AID 1963991). Particulars: TFE3-RCC UOK109 viability, CellTiter-Glo, 48 h; measured here: UOK109 Z-AUC; stronger effect = lower value. The essentials: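 Curves over 11 concentrations were fitted to CellTiter-Glo luminescence, scaled between empty wells (0%) and DMSO (100%) viability. Cells were UOK109, UOK124 and UOK145 TFE3-fusion RCC lines at 500/well, exposed 48 hours at 37 C.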
`CN(C)CCc1c[nH]c2ccc(C[C@H]3COC(=O)N3)cc12` gave a z-score of 0.402.
Compound `CCN(C)C(=O)Oc1cccc([C@H](C)N(C)C)c1` came in with a z-score of 0.893.
`CCn1cc(C(=O)O)c(=O)c2cc(F)c(N3CCN(C)CC3)cc21` came in with a z-score of 0.77.
Regarding `CC(C)OC(=O)OCOP(=O)(CO[C@H](C)Cn1cnc2c(N)ncnc21)OCOC(=O)OC(C)C`, the z-score was determined as 0.412.
In turn, `CCN(CC)CCn1c(=O)c(Cc2ccc(OC)cc2)nc2ccccc21` yielded a z-score of 0.411.
Compound `CN(Cc1cc(Br)cc(Br)c1N)C1CCCCC1` registered a z-score of 1.13.
With `COC(c1ccccc1)(c1ccccc1)[C@H](Oc1nc(C)cc(C)n1)C(=O)O`, the z-score worked out at 1.16.
Regarding `CCOc1cc(N)c(Cl)cc1C(=O)NCC1CN(Cc2ccc(F)cc2)CCO1` (stereo not drawn), the z-score is -0.211.
`NNC(=O)c1ccncc1` came in with a z-score of 1.86.
For the compound `Nc1[nH]c(=O)ncc1F`, the z-score stood at 0.532.
`O=C(O)c1cc(=O)[nH]c(=O)[nH]1` registered a z-score of 1.07.
`C#CCN[C@@H]1CCc2ccccc21`: the z-score is 0.682.
The same measure for `Cn1nnc2c(C(N)=O)ncn2c1=O`: 0.106; for `Cc1nnc(C(=O)NC(C)(C)c2nc(C(=O)NCc3ccc(F)cc3)c(O)c(=O)n2C)o1`: 0.782.
`NC(=O)c1ccc2[nH]ccc2c1` had a z-score of 0.214.
The same measure for `CC1=C(C(=O)O)N2C(=O)[C@@H](NC(=O)C(N)c3ccccc3)[C@H]2SC1` (stereo partly drawn): 1.68; for `CCCCS(=N)(=O)CCC(N)C(=O)O` (stereo not drawn): 0.217.
As for `Cn1c(=O)c2c(ncn2CC(O)CO)n(C)c1=O` (stereo not drawn), the z-score turned out to be 0.0441.
